Experimental data: PubChem BioAssay AID434959 (Broad Institute, 2010)
Among all 30,000 compounds or so, about 110 (0.37%) were called active. The list comes from a sample in which actives are over-represented; it also holds similar structures and randomly drawn compounds. Values without a mark were called inactive.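 Rule for the calls: active = delta delta Cp rounded down to an integer at or above 3, about 3 SD of DMSO wells; inactive = the rest.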

Test: inhibitors of YB-1 gene expression, primary screen, cell-based, fluorescence (AID 434959);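 note: higher means less YB-1 transcript or more CDIP transcript relative to DMSO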
Conditions: U2OS, qRT-PCR YB-1 vs CDIP delta delta Cp, 16 h; stronger effect = higher value; zero = DMSO, each unit about twofold

SMILES | delta Cp (YB-1 minus CDIP)
COc1ccc(CN(C)C[C@H]2Oc3ccc(NC(=O)Cn4cnnn4)cc3CC(=O)N([C@@H](C)CO)C[C@@H]2C)cc1 | -0.171
C[C@H](CO)N1C[C@H](C)[C@H](CN(C)S(=O)(=O)c2cccc(F)c2)OCc2cnnn2CCCC1=O | 0.303
CC1=COC(O[C@@H]2O[C@H](CO)[C@@H](O)[C@H](O)[C@H]2O)C2C1CC(O)C2CO (stereo partly drawn) | -0.367
COC(=O)[C@]1(Cc2ccccc2CN=[N+]=[N-])N=C(c2ccc(OCCCO)cc2)O[C@@H]1c1ccccc1CN=[N+]=[N-] | 0.139
C[C@H](CO)N1C[C@H](C)[C@@H](CN(C)Cc2ccc(C(F)(F)F)cc2)Oc2ccc(NC(=O)CCC(F)(F)F)cc2C1=O | -0.124
C[C@@H]1CN([C@H](C)CO)C(=O)c2cccc(NC(=O)Nc3ccc4c(c3)OCO4)c2O[C@@H]1CN(C)Cc1ccccc1 | -0.407
C[C@@H]1CN([C@@H](C)CO)C(=O)CCCn2cc(nn2)CO[C@H]1CN(C)Cc1ccc(C(=O)O)cc1 | 0.212
Oc1cc2c(cc1O)CN(C(=S)NCCc1ccc(Cl)cc1)CCC2 | 0.367
Cc1ccc(-c2c[n+](=O)c3c(n2[O-])CCC3)cc1 | -0.134
COc1cccc(NC(=O)N(C)C[C@@H]2OCc3cn(nn3)CCCC(=O)N([C@@H](C)CO)C[C@H]2C)c1 | 0.0991
C[C@@H]1CCCCO[C@H](CN(C)C(=O)NC2CCCCC2)[C@@H](C)CN([C@H](C)CO)C(=O)c2cc(NS(C)(=O)=O)ccc2O1 | 0.322
C[C@@H]1CN([C@H](C)CO)C(=O)Cc2cc(N(C)C)ccc2O[C@H]1CN(C)C(=O)NC1CCCCC1 | -0.109
C[C@@H]1CN([C@@H](C)CO)C(=O)Cc2cc(NC(=O)Nc3ccccc3)ccc2O[C@@H]1CN(C)S(=O)(=O)c1ccc(F)cc1 | -0.00869
COc1cc(/C(C)=C/C(C)=C\C(=O)O)oc(=O)c1C | -0.492
C/C=C(/C)C(=O)O[C@H]1CC(C)(C)C[C@H]2C3=CCC4[C@@]5(C)CC[C@H](O[C@@H]6O[C@H](C(=O)O)[C@@H](O[C@@H]7O[C@H](CO)[C@H](O)[C@H](O)[C@H]7O[C@@H]7O[C@H](CO)[C@@H](O)[C@H](O)[C@H]7O)[C@H](O)[C@H]6O[C@@H]6O[C@@H](C)[C@H](O)[C@@H](O)[C@H]6O)C(C)(C)C5CC[C@@]4(C)[C@]3(C)[C@@H](O)[C@@H](O)[C@@]12CO (stereo partly drawn) | 10.3 (active)
C[C@H](CO)N1C[C@H](C)[C@H](CN(C)S(=O)(=O)c2ccc(C#N)cc2)Oc2ncc(-c3cccc(F)c3)cc2C1=O | 0.397
Cc1cc(C(=O)Nc2cccc3c2O[C@@H](CN(C)C(=O)Nc2ccc4c(c2)OCO4)[C@H](C)CN([C@@H](C)CO)C3=O)n(C)n1 | -0.0832
C[C@H](CO)N1C[C@H](C)[C@H](CN(C)S(=O)(=O)c2cccs2)Oc2ccc(NS(=O)(=O)c3ccccc3)cc2C1=O | -0.379
COc1cc(OC)c(/C=N/NC(=O)CCCCCCC(=O)Nc2ccccc2O)c(OC)c1 | -0.14
CC1OC(OC2C(OC3C(O[C@H]4CC[C@@]5(C)C(CC[C@]6(C)C5CC=C5[C@@H]7CC(C)(C)C[C@@H](O)[C@]7(C)CC[C@]56C)C4(C)C)OC(C(=O)O)C(O)C3O)OC(CO)C(O)C2O)C(O)C(O)C1O (stereo partly drawn) | 0.299
COc1ccc(NC(=O)Nc2ccc3c(c2)CC(=O)N([C@@H](C)CO)C[C@@H](C)[C@@H](CN(C)Cc2ccc(Cl)c(Cl)c2)O3)cc1 | 0.191
O=C(O)CCCCCC(=O)N/N=C/c1ccncc1Br | -0.0121
CC1(C)CC[C@]2(C(=O)O[C@@H]3O[C@H](CO)[C@@H](O)[C@H](O)[C@H]3O)CC[C@]3(C)C(=CCC4[C@@]5(C)CC[C@H](O[C@@H]6O[C@H](C(=O)O)[C@@H](O[C@@H]7OC[C@H](O)[C@H](O)[C@H]7O)[C@H](O)[C@H]6O)C(C)(C)C5CC[C@]43C)C2C1 (stereo partly drawn) | 0.0826
COc1ccc(S(=O)(=O)N(C)C[C@@H]2Oc3ccc(NC(=O)CCC(F)(F)F)cc3C(=O)N([C@@H](C)CO)C[C@@H]2C)cc1 | -0.166
C/C(=C\CC[C@H](CO)[C@@H]1CC[C@]2(C)C3=C(CC[C@@]12C)[C@@]1(C)CCC(=O)C(C)(C)C1CC3)C(=O)O (stereo partly drawn) | -0.0322
C[C@H](CO)N1C[C@H](C)[C@H](CN(C)S(=O)(=O)c2ccccc2C#N)OCc2cn(nn2)CCCC1=O | -0.329
Cc1cc(C(=O)Nc2cccc3c2O[C@@H](CN(C)Cc2ccc(C(=O)O)cc2)[C@H](C)CN([C@@H](C)CO)C3=O)n(C)n1 | -0.416

SMILES | delta Cp (YB-1 minus CDIP)
COc1cc([C@H](Cc2ccccc2)NC(C)=O)oc(=O)c1 | 7.24 (active)
C[C@@H]1CN([C@H](C)CO)C(=O)CCCn2cc(nn2)CO[C@H]1CN(C)S(=O)(=O)c1ccc(Oc2ccccc2)nc1 | -0.176
CC1(C)CC[C@]2(C(=O)O)CC[C@]3(C)C(=CCC4[C@@]5(C)CC[C@H](OC6O[C@H](CO)[C@@H](O)[C@H](O[C@@H]7O[C@H](CO)[C@@H](O)[C@H](O)[C@H]7O)[C@H]6O)C(C)(C)C5CC[C@]43C)[C@@H]2C1 (stereo partly drawn) | -0.209
Cc1noc(C)c1S(=O)(=O)Nc1ccc2c(c1)CC(=O)N([C@@H](C)CO)C[C@H](C)[C@H](CN(C)C(=O)Nc1cccc3ccccc13)O2 | -0.29
COc1ccc(S(=O)(=O)N(C)C[C@H]2Oc3ccc(NC(=O)Nc4c(C)noc4C)cc3CC(=O)N([C@@H](C)CO)C[C@H]2C)cc1 | -0.281
C[C@@H]1CN([C@H](C)CO)C(=O)c2cc(NC(=O)Nc3ccc4c(c3)OCO4)ccc2O[C@H]1CN(C)Cc1ccc(-c2ccccc2)cc1 | 0.369
CCOC(=O)c1cc(=O)c2ccc(OCc3ccccc3)cc2o1 | 0.522
COc1ccc(S(=O)(=O)Nc2cccc3c2O[C@@H](CN(C)C(=O)Nc2ccccc2)[C@@H](C)CN([C@@H](C)CO)C3=O)cc1 | -0.0223
C[C@H]1CN([C@@H](C)CO)C(=O)c2cc(NC(=O)Cc3cn(C)c4ccccc34)ccc2O[C@H]1CN(C)CC1CCCCC1 | -0.873
C=CC(C)(O)CCC1(C)C2=C(C(OC(C)=O)C(OC(C)=O)C1C)C(C)(C)CCC2 (stereo not drawn) | -0.399
C[C@H](CO)N1C[C@H](C)[C@@H](CN(C)S(=O)(=O)c2ccccc2)Oc2c(NS(=O)(=O)c3cn(C)cn3)cccc2C1=O | 0.133
C=C1C2=CC(=O)O[C@@H](c3ccoc3)[C@]2(C)CCC1[C@@]1(C)C=CC(=O)C(C)(C)[C@@H]1CC(=O)OC (stereo partly drawn) | 0.366
C[C@@H]1CN([C@H](C)CO)C(=O)c2cc(NC(=O)CCCN(C)C)ccc2O[C@H]1CN(C)Cc1ccc(C(=O)O)cc1 | -0.213
C[C@@H]1CN([C@H](C)CO)C(=O)c2cccc(NC(=O)c3ccncc3)c2O[C@@H]1CN(C)C | -0.219
C[C@H]1CN([C@@H](C)CO)C(=O)Cc2cc(NS(=O)(=O)c3cccs3)ccc2O[C@H]1CN(C)Cc1ccncc1 | 0.635
COC(=O)C1=C(C)NC2=C(C(=O)CC(C)(C)C2)C1c1ccncc1 (stereo not drawn) | -0.233
COc1ccc(CN(C)C[C@H]2Oc3c(NS(=O)(=O)c4ccccc4)cccc3C(=O)N([C@H](C)CO)C[C@@H]2C)cc1 | 0.263
COc1ccc(NC(=O)O[C@H](c2ccc(OCCO)cc2)[C@@H](CCO)OC)cc1 | -1.3
C[C@H]1CN([C@@H](C)CO)C(=O)Cc2cc(NC(=O)Nc3ccc(F)cc3)ccc2O[C@H]1CN(C)S(=O)(=O)c1ccccc1 | -0.124
COc1cc(O[C@@H]2O[C@H](CO[C@H]3OC[C@](O)(COC(=O)c4ccc(O)c(OC)c4)[C@H]3O)[C@@H](O)[C@H](O)[C@H]2O)ccc1O | 0.323
C[C@H](CO)N1C[C@H](C)[C@H](CN(C)CC2CC2)Oc2ccc(NS(=O)(=O)c3ccccc3)cc2CC1=O | -0.128
O=C1C2CC3CC1CC(C(=O)O)(C3)C2 | 0.106
Cc1noc(C)c1NC(=O)N(C)C[C@@H]1Oc2ccc(NC(=O)Nc3ccc4c(c3)OCO4)cc2C(=O)N([C@H](C)CO)C[C@H]1C | -0.0859
O=C(O)CCCCCCC(=O)N/N=C/c1cccs1 | -0.0775
CC(=O)N1[C@@H](c2ccc(C)cc2)SC(C)(C)[C@@H]1C(=O)O | -0.179
CCC/C=C/C(=O)OC1C(O)C23C(O)OC4(CCC5C6(C)CCC(OC7OC(C(=O)O)C(O)C(OC8OC(CO)C(O)C(O)C8OC8OC(C)C(O)C(O)C8OC8OCC(O)C(O)C8O)C7OC7OC(CO)C(O)C(O)C7O)C(C)(C)C6CCC5(C)C4(C)CC2OC(C)=O)C3CC1(C)C (stereo not drawn) | 3.51 (active)
